Out of some 69,000 compounds screened, about 8,600 (12%) showed an effect of 50% or more. The full list was thinned out, with strong results kept by preference.
These compounds were tested on Plasmodium berghei (assay: Screen against P. berghei liver stage (PbLuc), transformed with Luciferase, at 10uM). Conditions: tested at 10 uM.
Type: functional, HepG2

Compound | INHIBITION
CCOc1ccc(-c2c(-c3ccccc3)ncn2C2CCNC2)cn1 (centres undefined) | 24.8%
CC(C)OCCCN(Cc1cnn(C)c1)Cc1ccccn1 | -51.3%
COc1cc(C(=O)Nc2cn[nH]c2)ccc1C | 10.45%
CC1CCc2nn(CCNC(=O)C3CCCC3)c(=O)cc2C1 (centres undefined) | -28.1%
Cc1ccc2c(c1)C1(CCN(C(N)=O)CC1)CN2CC1CC1 | 44.8%
Cc1nnc(NC(=O)NCC(C)N2CCOCC2)s1 (centres undefined) | 2.05%
COCC1CC2(CCN(C(=O)c3ccco3)CC2)CN1C(C)C (centres undefined) | 17.4%
N#Cc1nccnc1N1CCC(COCc2ccccc2)C1 (centres undefined) | 20.8%
COCCN1C[C@@H]2CC[C@H]1CN(C(=O)CCn1cc(Cl)cn1)C2 | 26.6%
O=C(CCCN1CCOC1=O)Nc1cnn(-c2ccccc2Cl)c1 | 33.8%
CCCn1ncc(C2CC(=O)NCc3nc4sc(C)cn4c32)c1C (centres undefined) | 44.7%
CC(SCCS(C)(=O)=O)c1nc(Cc2ccc(F)cc2)no1 (centres undefined) | 12.4%
O=C1COc2cccc(OCc3ccccn3)c2N1 | 12.3%
Cc1cc(N2CCC(c3n[nH]c4nccnc34)CC2)ncn1 | 58.1%
CCOCCCNC(=O)C1(C)CCC(=O)N1c1ccccc1F (centres undefined) | 37.4%
O=C(c1cscn1)N1CC[C@H]2C[C@H](c3nnc(C4CC4)o3)O[C@@H]2C1 | 30.3%
Cc1ccsc1CN(CCCO)Cc1nc2ccccc2[nH]1 | 23.2%
Cc1nnc(CCNC(=O)Nc2ccc(S(C)(=O)=O)cc2)[nH]1 | -30%
Cn1c(=O)[nH]c(=O)c2c1nc1n2CC(c2ccc(Cl)cc2)O1 (centres undefined) | 7.92%
Cc1cc(C)cc(-c2ccc(CC3(C(=O)O)CCOCC3)cc2)c1 | 61.4%
COCCCNC(=O)c1ccccc1S(C)(=O)=O | 18.4%
Cc1nnsc1CN1C[C@H]2CC[C@@H](C1)N(Cc1c(C)noc1C)C2=O | -42.9%

Compound | INHIBITION
COc1ccc(OCCNC(=O)CN(C)Cc2nnc(C)n2C)cc1 | -10.8%
COc1ccc2c(c1)OC1(CCN(Cc3ccc(F)cc3)CC1)CC2=O | 51.6%
CCN(C)S(=O)(=O)NCC(C)(O)c1ccsc1 (centres undefined) | 31.7%
CC1CCCCN1c1nc2c(c(=O)[nH]1)CCN(Cc1ccccc1F)C2 (centres undefined) | 72.3%
CC(C)C(NC(=O)C1CCCC1)c1cc(O)nc(-c2cccnc2)n1 (centres undefined) | 28.925%
O=C(Cc1ccccc1O)NC1CCCN(c2ccccc2F)C1=O (centres undefined) | 26.4%
COc1cccc(-c2noc3c2CN(c2nc(C)ncc2C)CC3)c1 | 80%
Fc1ccc(CN2CC[C@H]3O[C@@H](COCC4CCOCC4)CC[C@H]32)cc1 | 56.3%
CCC(C)NC(=O)c1cc(S(=O)(=O)N(C)C)c(C)s1 (centres undefined) | 19.5%
CN1CC2(CCN(C(=O)CCc3nc4cccnc4n3C)C2)OC1=O (centres undefined) | -19.1%
O=c1c2cnc(N3CCCCC3)nc2ccn1-c1ccccc1 | 19.7%
N#Cc1ccc(F)c(CNC(=O)NCCC(=O)NC2CCCC2)c1 | 22.5%
COCC(=O)N1CCC2(CC1)CCN(Cc1ccccn1)C2=O | 42.1%
O=C(NCC1CC1)[C@H]1C[C@H]2CN(C(=O)NCC3CCCCC3)C[C@@H]1O2 | 20.1%
COc1ccc(C(=O)N2CCCCC2c2nccs2)c(OC)c1 (centres undefined) | 7.12%
CC(C)c1cc(C(=O)NCCc2nc(-c3cccnc3)n[nH]2)[nH]n1 | 12.365%
CC(C)(C)CC(=O)NC(C)(C(N)=O)c1cccc(Cl)c1 (centres undefined) | 74.5%
c1cc(-c2nnc([C@H]3CCN(C4CCOCC4)C3)o2)ccn1 | 54%
Cc1ccc2c(c1)SCC(=O)N2CC(=O)N1CCCC1c1cc(C)on1 (centres undefined) | -1.45%
Cc1c(C(=O)N2CCC3(CCCNC3=O)C2)sc2nc[nH]c(=O)c12 (centres undefined) | 12.9%
Cc1csc([C@@H]2C[C@@H]3CCN(C(=O)c4cccn4C)C[C@H]3O2)n1 | 50.7%
CN(Cc1ccncc1)CC1CCCN(CCc2ccc(Cl)cc2)C1 (centres undefined) | 65.9%

Compound | INHIBITION
COCC1(NC(=O)C(c2ccc(F)cc2)N(C)C)CCCC1 (centres undefined) | 21.1%
COCCn1cnc2c(F)cc(Br)cc2c1=O | 47.4%
CN1C(=O)CCCC12CCCN(Cc1nccs1)C2 (centres undefined) | 16.9%
CCc1nn(C)c2[nH]nc(NC(=O)c3cccnc3OC)c12 | 43.1%
Cc1ccc2nc(C)cc(C(=O)N[C@H]3COC[C@@H]3N3CCOCC3)c2c1 | 66.5%
CN1CCC/C1=N\S(=O)(=O)c1ccc(NC(=O)c2cccs2)cc1 | 23.4%
O=C(CCc1ccc(Br)cc1)NCCc1nnc[nH]1 | -7.12%
Cc1cccc(-c2ccc(C(=O)NCCN3CCOCC3)c(=O)[nH]2)c1 | 68.6%
Clc1ccc2cccnc2c1CNC1CCc2ncnn2C1 (centres undefined) | -92.9%
Cc1ccc(-n2ncc3c2CCCC3N)cc1C (centres undefined) | 33.7%
Cc1csc([C@H]2C[C@@H]3CCN(Cc4cnn(C)c4)C[C@H]3O2)n1 | -63.5%
Cn1nc(CN2CCCC2)c2c1CN(c1cnccn1)CC2 | 54.8%
COC(=O)c1cccc(CNC(=O)CCC(F)(F)F)c1 | 4.68%
O=C(C1CCCN(Cc2ccccc2)C1)N1CCc2sccc2C1 (centres undefined) | 48.8%
CC(c1ccc(F)cc1)N1CCN(Cc2nccn2C)CC1 (centres undefined) | 11.9%
Cc1nc(C(=O)N2CCCC(n3cncn3)C2)cs1 (centres undefined) | 31.1%
O=C(c1ccccc1)N1C[C@H]2CC[C@@H](C1)N(Cc1cc(F)ccc1Cl)C2 | 25%
Cc1ccc(CNC(=O)N2CCc3ccccc3C2CO)s1 (centres undefined) | 28.7%
Cc1cnn(CCNCC(=O)NC(c2ccccc2)c2ccccc2)c1 | -18.9%
NC(=O)C1CCN(C(=O)NCCNc2ccccn2)CC1 | 21.9%
CCc1nccn1-c1cccc(C2CCCN2S(=O)(=O)N(C)C)n1 (centres undefined) | 36.7%
Cc1ncc(C)c(N2CCCC(CO)(Cc3cccc(Cl)c3)C2)n1 (centres undefined) | 86.8%

Compound | INHIBITION
Cc1ccc2c(c1)OC(C)CN2C(=O)c1c[nH]c(C)cc1=O (centres undefined) | 26.9%
CC(C)N(Cc1ccccn1)C(=O)CCOc1cccc(F)c1 | -1.32%
CCOCCC(=O)N1CCN(CC(C)O)CC1 (centres undefined) | 29.4%
NCC(=O)N1CCCC1c1ccc(C(=O)NCc2ccoc2)s1 (centres undefined) | 64.5%
COCCNC(=O)NCc1cc(-c2ccncc2)n(C2CCCC2)n1 | 26.4%
COCC(O)CN(C)C(=O)NCc1ccc(-c2ccn[nH]2)cc1 (centres undefined) | 51.7%
Cc1cc2nc(CN(C)c3ccccc3)cc(=O)n2o1 | 12.9%
Cn1c(C2CC2)nc2c1CCN(Cc1nc(Cc3ccccc3)no1)C2 | 34.7%
CCNS(=O)(=O)c1ccc(C)c(C(=O)N(C)Cc2ccco2)c1 | 26.8%
CC(=O)N1CCC(Cc2cncc(-c3c(C)n[nH]c3C)n2)C1 (centres undefined) | 28%
Cn1ccc(C(=O)NC2CCN(c3ncccn3)CC2)cc1=O | 18.4%
c1ccc(COC[C@@H]2CCC[C@@]23CNCCO3)nc1 | 72%
CC(C(=O)N1CCCCC1)n1nc(-c2cccs2)cc(N)c1=O (centres undefined) | 23%
O=C(CC1CN(Cc2ccccc2)CCO1)NCCN1CCOCC1 (centres undefined) | 56.5%
N#Cc1nc(COc2ccc3c(c2)OCO3)oc1NC1CC1 | 47.1%
Cc1csc(N2CCN(C(=O)c3ccc(C)s3)CC2)n1 | 2.3%
Cc1occc1C(=O)N1C[C@H](Oc2ccccn2)[C@H]2OCCC[C@H]21 | 34.9%
O=C(c1cncc(Br)c1)N1CCCc2ccc(F)cc21 | 67.4%
Cc1cccc(OCC(O)CN2CCC(c3ccn[nH]3)CC2)c1 (centres undefined) | 42%
Cc1occc1C(=O)Nc1cccc(C(=O)OCC2CCCN2)c1 (centres undefined) | -24.7%
CCC[C@H]1CN(Cc2ccc(N(C)C)nc2)C[C@@H]1NC(=O)CO | 42.1%
CCC(c1ccccc1)N1CCN(C(=O)c2cc(C(N)=O)c[nH]2)CC1 (centres undefined) | -23.1%

Compound | INHIBITION
Cn1ccc(NC(=O)NC2CCCN(c3ccccc3Cl)C2=O)n1 (centres undefined) | 74%
CCc1nccn1-c1cncc(C2CCCN2CC(=O)N2CCCC2)n1 (centres undefined) | 4.08%
Cc1csc(C(C#N)C(=O)NCc2cccnc2)n1 (centres undefined) | 26.5%
Cc1ccc(CN(Cc2cccnc2)C2CC(C)(C)NC(C)(C)C2)s1 | 42.1%
COCC1COCCC12CCN(Cc1cccs1)CC2 (centres undefined) | 23.6%
COc1cc(C(C)=O)ccc1OCC(=O)N(Cc1ccsc1)C1CC1 | -16%
O=C(c1ccncc1)N1C[C@H]2CC[C@@H](C1)N(C(=O)N1CCOCC1)C2 | -20.6%
CN(C)CCN(Cc1ccc(Cl)cc1)C(=O)c1cnccn1 | 68.3%
CN(CCO)Cc1nnc(C2CCN(C(=O)C3CCOCC3)CC2)n1C | 39.1%
COc1ccccc1C(=O)NS(=O)(=O)c1cccc(C#N)c1 | 25.1%
CN(C)CCN(Cc1ccc(Cl)cc1)C(=O)c1ccncc1 | 10.6%
COc1cccc(-c2cccc(N3CCC(N[C@@H]4CCOC4)CC3)c2)c1 | 53.7%
Cc1ccc2c(c1)C1(CCNCC1)CC2N1CCOCC1 (centres undefined) | -58.9%
O=C(c1[nH]nc(C2CC2)c1Cl)N1CCN(S(=O)(=O)c2ccccc2)CC1 | 77.6%
Cc1sc(CNS(N)(=O)=O)nc1-c1ccc(Cl)cc1 | -20.6%
CCOCCC(=O)N1C[C@@H]2CC[C@H]1CN(c1ncccn1)C2 | 43.2%
COc1ccc2nnc(CCC(=O)NCc3cccn3C)n2n1 | 9.57%
CCC(O)Cn1cc(C2=CCN(Cc3cc(O)nc(C)n3)CC2)cn1 (centres undefined) | 52%
O=C(c1cnccn1)N1CCc2onc(Cn3cccn3)c2C1 | 9.63%
CC1c2ncc(Cn3cncn3)n2CCN1C(=O)c1cscn1 (centres undefined) | -6.3%
Cc1cc(NCC2CCS(=O)(=O)C2)n2nc(C)cc2n1 (centres undefined) | 47%

Reference: ChEMBL document CHEMBL4513216, “Probing the Open Global Health Chemical Diversity Library for Multistage-Active Starting Points for Next-Generation Antimalarials” (ACS Infect Dis, 2020)
